The results in this text go back to PubChem BioAssay AID493208 (National Center for Advancing Translational Sciences (NCATS), 2011).

The campaign covered roughly 44,000 compounds. About 340 (0.77%) were called active. About 5% were inconclusive and are not listed. The call rests on the fitted dose curve; in most records, active means well fitted inhibition curve with a large enough effect; inconclusive means small, poorly fitted or top-dose-only effect; inactive means flat fitted curve, though single readings scatter. Many of the other results were omitted from the sample, so actives are more common in it than they were.
Potency means the concentration at half of the fitted maximal effect.

The nature of this experiment: Acumen qHTS Assay for Inhibitors of the mTORC1 Signaling Pathway in MEF (Tsc2-/-, p53-/-) Cells: Sytravon. Further: nearly all actives have a fitted effect of over 50% in size.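 On activity change, negative = inhibition: plate controls were DMSO for no effect and rapamycin for full effect.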 Conditions: phospho-rpS6 immunofluorescence/PI, 24 h; series mostly up to 38.3 µM; activity change, negative = inhibition: at the top concentration. From the text:
NIH Molecular Libraries Probe Production Centers Network [MLPCN] NIH Chemical Genomics Center [NCGC] MLPCN Grant: NS059428-01 Assay Submitter (PI): Blenis, John; Hoffman, Greg; Harvard University NCGC Assay Overview: The mammalian target of rapamycin (mTOR) is an intracellular serine/threonine kinase Aberrant regulation of mTOR signaling plays a causative role in a number of human diseases, including cancer, benign tumors such as lymphangioleiomyomatosis (LAM) and Tuberous Sclerosis Complex (TSC), and metabolic diseases such as diabetes and obesity. This project aims to identify inhibitors of ribosomal protein S6 (rpS6) phosphorylation. The phosphorylation of rpS6 is a key event downstream of mTOR activation. The assay uses a phospho-specific antibody of phospho-rpS6 to detect inhibitors of mTOR activation. Mutations in the Tsc1 and Tsc2 genes are the underlying genetic lesions responsible for TSC, causing constitutive activation of the mTORC1 pathway and leading to profound effects on cell metabolism. Aberrant metabolism in cancer has recently received significant attention as a target to develop therapeutic agents in the treatment of cancer.1 As Tsc2-/- cells have lost the ability to respond to energy and growth factor deprivation, these cells are unable to properly down regulate cellular biosynthetic processes in response to metabolic stress, and are thus extremely sensitive to glucose deprivation-induced death.2 A central goal of this project is to explore the unique cell survival and metabolic properties of cells with Tsc1 or Tsc2 by screening for compounds that selectively target the Tsc2-/- MEFs by screening both Tsc2-/- and WT MEF cell lines. We hope to better understand these aspects of TSC physiology in order to exploit them for therapeutic benefit.
NCGC Acumen Assay Protocol Summary: For quantitative high throughput analysis of mTORC1 signaling, we developed a cell-based assay for immuno-fluorescence based detection of rpS6 phosphorylation on the Acumen Explorer that will be used a platform for the primary small molecule screen. Mouse embryonic fibroblasts (MEFs) are cultured in 1536-well plates using DMEM + 10% FBS. Twenty-four hrs after plating, test compounds (solubilized in DMSO) are delivered and incubated with the cells for 24 hrs at 37 degree Celsius. Following the incubation, media with compound is aspirated and the cells are fixed in 4% paraformaldehyde (PFA) containing PBS + 0.2% TX-100. Next, PFA is aspirated, cells are washed two times with PBS plus 0.2% TX-100 and the cells are blocked for 1 hr at room temperature (blocking buffer: LiCOR Blocking Buffer plus 0.2% TX-100). […] Cells are washed two times with PBS plus 0.2% TX-100, and stained with 10 uM propidium iodide (PI) for 20-25 minutes for cell number measurement (1:500 dilution of Hoescht staining is also added for IN Cell imaging). The plates are scanned on the Acumen Explorer laser scanning instrument (TTP Labtech) using the 488nm laser for simultaneous excitation of the Alexa-488 and PI. […] The normalized phospho-S6 staining is calculated as the ratio of the integrated Alexa 488 intensity divided by the integrated PI intensity for the single concentration rapamycin control (7.5 nM) and DMSO columns. […] Inhibition of the pathway is defined based on the normalized phospho-S6 intensity in rapamycin treated cells. Active cells are defined as those with a normalized phospho-S6 staining above this threshold, and each treatment is reported as the % positive cells in the well, where thresholds are defined by selecting wells with the highest and lowest signal and differentiating between the % non-active and % active populations. In addition to the pathway specific phospho-S6 endpoint, the number of PI stained cells from the Acumen is recorded as a measure of cell viability. The primary screen was performed with a MEF cell line in a defined genetic background, Tsc2-/-, p53-/- cell line stably transfected with an empty vector control (Tsc2-/- MEF).
(In general: qHTS replaces the single test concentration by a dilution series.)
As to `N#C/C(=C\c1ccccc1F)c1nc2ccccc2c(=O)[nH]1`, the “activity change, negative = inhibition” value is 7.42% (inactive).

With `O=C(CC(NCc1cccnc1)C(=O)O)Nc1ccc(O)cc1` (configuration not stated), the Potency is 14.7 µM (active).

On to `COc1ccc(C)cc1N(CC(=O)N1CCC(C)CC1)S(=O)(=O)c1ccc(C)cc1`, for which the “activity change, negative = inhibition” value is 2.44% (inactive).

Consider `CC(=O)c1cccc(NC(=O)CSc2nc3c(c(=O)[nH]2)CCC3)c1`, for which the “activity change, negative = inhibition” value is 2.41% (inactive).

As for `Cc1cccc(CNC(=O)c2cnc3sc(N4CCCCC4)nn3c2=O)c1`, the “activity change, negative = inhibition” value was 8.89% (inactive).

On to `COc1cccc(C(=O)Nc2ccc3nc4n(c(=O)c3c2)CCCCC4)c1`, for which the “activity change, negative = inhibition” value is -1.75% (inactive).

As to `Cc1ccc(Cn2c(=O)n(CCCC(=O)NCc3ccccc3Cl)c(=O)c3ccccc32)cc1`, the “activity change, negative = inhibition” value is 5.87% (inactive).

Regarding `CCCCN1CC(c2nc3ccccc3n2CCCCOc2ccc(C)cc2C)CC1=O` (configuration not stated), the “activity change, negative = inhibition” value was -0.108% (inactive).

For the compound `COc1ccc(NC(=O)c2cnc(Nc3ccc(C)c(Cl)c3)c3ccccc23)cc1OC`, the “activity change, negative = inhibition” value was 0.723% (inactive).

Turning to `Cn1nnnc1SCCCNCc1cccc(OCc2ccc(Cl)cc2)c1`, the Potency was 18.5 µM (active).

Regarding `CCC(C)NC(=O)Cn1c(=O)n(-c2ccc(Cl)cc2)c(=O)c2c3c(sc21)CCCC3` (configuration not stated), the “activity change, negative = inhibition” value was 7.38% (inactive).

With `Cc1ccc(Nc2nnc(-c3ccc(C)c(S(=O)(=O)N4CCCCC4)c3)c3ccccc23)cc1`, the “activity change, negative = inhibition” value is -1.69% (inactive).

`CN(C)CCN(Cc1ccccc1)S(=O)(=O)c1csc(C(N)=O)c1`: the “activity change, negative = inhibition” value is 3.82% (inactive).

Regarding `COc1ccc(C(=O)Nc2ccc3nc(N4CCCCC4)cc(C)c3c2)cc1OC`, the Potency is 13.1 µM (active).

In the case of `COc1ccccc1NC(=O)CCC(=O)N1CC(C)Oc2ccc(C)cc21` (configuration not stated), the “activity change, negative = inhibition” value is -7.46% (inactive).

For `CCOc1cc(-c2nnc(SCC(=O)NC3CCCC3)nc2-c2ccc(OC)c(OCC)c2)ccc1OC`, the “activity change, negative = inhibition” value was 0.0507% (inactive).

Consider `CC1=C(c2ccc(C)cc2)S(=O)(=O)NC1=NCCCN1CCN(c2cc(C)ccc2C)CC1`, for which the “activity change, negative = inhibition” value was -9.39% (inactive).

Consider `COc1ccc(NC(=O)c2ccc3nc(C(C)C)oc3c2)cc1OC`, for which the “activity change, negative = inhibition” value is -14.4% (inactive).

`Cn1nnnc1SCCNCc1ccc(Cl)c(Cl)c1`: the “activity change, negative = inhibition” value is -5.71% (inactive).

In the case of `COc1cccc(CNCc2c(C(=O)O)n(Cc3ccc(C)cc3)c3cc(C)ccc23)c1OC`, the “activity change, negative = inhibition” value was -0.504% (inactive).

For the compound `CCN(C(=O)Cn1cc(S(=O)(=O)N2CCN(c3ccccc3F)CC2)c2ccccc2c1=O)c1ccc(C)c(C)c1`, the “activity change, negative = inhibition” value is 3.33% (inactive).

On to `COc1ccc2c(Sc3ccc(C)cc3)c(C(=O)NC(C)c3ccccc3)[nH]c2c1` (configuration not stated), for which the “activity change, negative = inhibition” value is -13.1% (inactive).

`CC1=C(c2ccc(F)cc2)S(=O)(=O)N=C1N1CCC(C(=O)NCCc2ccccc2C)CC1`: the “activity change, negative = inhibition” value was -5.5% (inactive).

Take `CCCCN(C)S(=O)(=O)c1ccc(C(=O)Nc2sc3c(c2C(N)=O)CC(C)(C)NC3(C)C)cc1`: the “activity change, negative = inhibition” value was 0.0542% (inactive).

For the compound `COc1cc(C(=O)Nc2ccc(-n3c(C)nc4ccccc4c3=O)cc2)cc(OC)c1OC`, the “activity change, negative = inhibition” value is 2.16% (inactive).

As for `COc1cccc(Nc2nc3ccccc3c3nncn23)c1`, the “activity change, negative = inhibition” value was -4.37% (inactive).

For the compound `CCn1c2ccccc2c2cc(NC(=O)COc3ccc(C)cc3C)ccc21`, the “activity change, negative = inhibition” value was -2.08% (inactive).

Consider `COc1ccc(N2C(=O)CSC23C(=O)N(Cc2cccc(F)c2)c2ccccc23)cc1Cl` (configuration not stated), for which the “activity change, negative = inhibition” value is -3.26% (inactive).

For `COc1ccc(-c2nc(S(=O)(=O)c3ccccc3)c(N3CCCCC3)o2)cc1`, the “activity change, negative = inhibition” value is -13.1% (inactive).

Consider `COC(=O)c1cnn(-c2ccc(C(=O)Nc3ccc(OC(F)(F)F)cc3)cc2)c1N`, for which the “activity change, negative = inhibition” value is -1.33% (inactive).

As to `Cc1ccccc1NC(=O)Cn1cc(C(=O)c2cccs2)c2ccccc21`, the “activity change, negative = inhibition” value was -14.7% (inactive).

Consider `COc1ccc(C)cc1NC(=O)COCc1cc(-c2cccs2)on1`, for which the “activity change, negative = inhibition” value was 7.46% (inactive).

As to `CCOc1ccc(Nc2c(S(=O)(=O)c3ccccc3)cnc3ccccc23)cc1`, the “activity change, negative = inhibition” value is -1.31% (inactive).

As to `COc1cc(OC)cc(-c2nc3nc(C)c(CCC(=O)Nc4ccccc4)c(C)n3n2)c1`, the “activity change, negative = inhibition” value is 2.09% (inactive).

Turning to `Cc1nn2c(=O)cc(COC(=O)c3ccccc3NC(=O)COc3ccccc3C)nc2s1`, the “activity change, negative = inhibition” value is 10.8% (inactive).

In the case of `COc1ccc(Br)cc1CNC(=O)c1cc(=O)[nH]c2ccc(S(=O)(=O)N3CCCC3)cc12`, the “activity change, negative = inhibition” value was 5.76% (inactive).

With `CCC1CCCCN1C(=O)Cn1c(=O)n(CCCCCC(=O)NCc2ccccc2)c(=O)c2sccc21` (configuration not stated), the “activity change, negative = inhibition” value is -7.36% (inactive).

As for `CCn1cc(C(=O)NCc2ccccc2)c(=O)c2cc(S(=O)(=O)N3CCCCC3)ccc21`, the “activity change, negative = inhibition” value was -7.26% (inactive).

Turning to `CCOC(=O)c1c(C)[nH]c(CCC(=O)NCCCN2CCN(c3cccc(Cl)c3)CC2)c1C`, the “activity change, negative = inhibition” value is 0.601% (inactive).

For the compound `CCc1cccc(NC(=O)c2cnc(N3CCOCC3)c3ccccc23)c1`, the “activity change, negative = inhibition” value was -16.5% (inactive).

`CCOC(=O)c1ccc(CN(Cc2ccccc2)S(=O)(=O)c2ccc(Cl)cc2)cc1`: the “activity change, negative = inhibition” value was -9.2% (inactive).

In the case of `CCC(=O)NCc1cc(-c2nn(C)c(=O)c3ccccc23)ccc1OC`, the “activity change, negative = inhibition” value was 0.553% (inactive).

With `Cc1cccc(NC(=O)C2CCN(S(=O)(=O)c3c(C)noc3/C=C/c3ccco3)CC2)c1`, the “activity change, negative = inhibition” value is 2.87% (inactive).

`Cc1nc2ccccn2c(=O)c1NC(=O)c1c(F)cccc1F`: the “activity change, negative = inhibition” value is -4.9% (inactive).

For the compound `CCc1cccc(C)c1Nc1c(-c2ccc(N(C)C)cc2)nc2ncccn12`, the Potency was 13.1 µM (active).

Regarding `CCOc1ccc(-n2c(SCC(=O)NCc3ccccc3)nc3n[nH]c(C)c3c2=N)cc1`, the “activity change, negative = inhibition” value is -12.4% (inactive).

`CCCCOc1ccc(Cn2c(=O)oc3ccc(C)cc32)cc1OC`: the “activity change, negative = inhibition” value was -1.14% (inactive).
